According to PubChem BioAssay AID488913 (National Center for Advancing Translational Sciences (NCATS), 2010):
Where “and” joins values, the source holds several entries; their conditions need not be identical. Equal entries are not always repeated. Results filed as inconclusive are left out. Calls of active or inactive are those of the source. Calls come from the whole dose curve; as a rule, active = well fitted inhibition curve with a large enough effect; inconclusive = small, poorly fitted or top-dose-only effect, or effect the other way; inactive = no such curve, though single readings can be large or run the other way.

Experiment: Confirmation Concentration-Response Assay for lipid storage modulators: for probe SAR
Settings: Drosophila S3 cells, BODIPY lipid droplet fluorescence, 18-24 h; series mostly up to 46.1 µM
From the text: NIH Molecular Libraries Probe Production Centers Network [MLPCN] NIH Chemical Genomics Center [NCGC] MLPCN Grant: 1 R03 MH085686-01 Assay Submitter (PI): Beller, Mathias; Max-Planck-Institut fur Biophysikalische Chemie NCGC Assay Overview: Storing lipids as a reservoir for energy or the anabolism of elementary metabolites is a common feature of probably all cells and is conserved from bacteria to humans. The universal cellular lipid storage organelle is the so-called lipid storage droplet (LD). Although ubiquitous, LDs share a simple structure composed of a hydrophobic core that harbors the storage lipids, which is shielded by a droplet-specific phospholipid monolayer to which proteins are attached. The current model of LD biogenesis involves an incorporation of the lipid core into the membrane leaflets of the endoplasmic reticulum (ER) followed by a subsequent budding-like maturation of a LD, which ultimately pinches off. Once released, LD volume can increase by localized lipogenesis or fusion of existing droplets. Storage lipids are re-mobilized enzymatically by lipase activity. Lipase regulation in the adipocyte is heavily studied and involves multiple components including catecholamine signaling, the LD-associated proteins Perilipin and comparative gene identification-58 (CGI-58) and at least two lipases named hormone sensitive lipase (HSL) and adipocyte triglyceride lipase (ATGL). LD regulation outside of the adipocyte is poorly understood and only few components are known. However, there is an urgent need to learn more about ectopic fat depots as mislocalized storage of lipids, for example in the liver or muscle, is an eminent health problem associated with insulin resistance or the metabolic syndrome. We developed a laser-scanning cytometer assay to enable 1,536-well screening and combined the results of the small molecules screen with an RNAi database based on lipid storage.
We dispensed 4 uL of cells at 1.25 x 10^6 cells/mL into LoBase Aurora COC 1,536-well plates (black walled, clear bottom) with a bottle-valve solenoid-based dispenser (Aurora) to obtain 5,000 cells/well. Triacsin C (Sigma-Aldrich T-4540), an inhibitor of long-chain fatty acyl CoA synthetase that blocks synthesis of triglycerides, was used as a positive control for lipid under-storage. A total of 23 nL of compound solution of different concentrations were transferred to the assay plates using a Kalypsys pin tool equipped with a 1,536-pin array containing 10-nL slotted pins (FP1S10, 0.457-mm diameter, 50.8 mm long; V&P Scientific). One microliter of oleic acid (400 uM) was added, and the plate was lidded with stainless steel rubber gasket lined lids containing pinholes. After 18-24 h incubation at 24 degree Celsius and 95% humidity, 4 uL of the dyes BODIPY 493/503 (Molecular Probes) and the Cell Tracker Red CMTPX dye (Molecular Probes) were added to the wells to stain lipid droplets and enumerate cell number, respectively. Fluorescence was detected by excitation of the fluorophores with a 488-nm laser on an Acumen Explorer (TTP Lab Tech). The total intensity in channel 1 (500-530 nm) reflected lipid droplet accumulation. Cells were detected using channel 3 (575- 640 nm) with 5-um width and 100-um depth filters. The ratio of the total intensity in PMT channel 1 over total intensity of channel 3 was also calculated. Percent activity was computed relative to an internal control (100% inhibited lipid droplet deposition due to the presence of 20 uM Triacsin C), which was added to 32 wells/plate.

SMILES | Potency
COc1ccc(-n2ncc3c2CCCC3NC(=O)c2cnc(C)cn2)cc1 (stereo not given) | 1.58 µM (active)
CC(C)(C)OC(=O)N1CCCCC1C(=O)NC1CCCc2c1cnn2-c1ccc(F)cc1F (stereo not given) | inactive
COc1ccc(CCNC(=O)c2cc3sccc3n2Cc2ccccc2)cc1OC | 0.315 µM (active)
CCOc1ccc(CCNC(=O)c2cc3sccc3n2Cc2ccc(Cl)c(F)c2)cc1OCC | 0.0063 µM (active)
CCOc1ccc(CCNC(=O)c2cccc(C(=O)c3ccccc3)c2)cc1OCC | 15.8 µM (active)
O=C(NCCc1ccc2c(c1)OCO2)c1cc2sccc2n1Cc1ccccc1 | inactive
CCOC(=O)C1CCN(C(=O)C2(NC(=O)Nc3ccccc3Cl)CCC2)CC1 | 2.81 µM (active)
Cn1c(=O)n(-c2ccc(C(C)(C)C#N)cc2)c2c3cc(-c4cnc5ccccc5c4)ccc3ncc21 | 1.12 µM (active)
CCOC(=O)C1CCN(C(=O)C2(NC(=O)Nc3ccccc3Cl)CCCCC2)CC1 | 1.44 µM (active)
O=C(NC1CCCCC1)NC1(C(=O)N2CCCC2)CCCCC1 | inactive
CCOC(=O)C1CCCN(C(=O)C2(NC(=O)Nc3ccc(F)cc3F)CCCCC2)C1 (stereo not given) | inactive
O=C(NC1CCCc2c1cnn2-c1ccc(F)cc1F)c1ccc(F)cc1 (stereo not given) | 0.445 µM (active)
O=C(NC1CCCc2c1cnn2-c1ccc(F)cc1F)c1cccc(F)c1F (stereo not given) | 0.315 µM (active)
O=C(NC1CCCc2c1cnn2-c1ccc(F)cc1F)c1ccn[nH]1 (stereo not given) | 2.81 µM (active)
CCOc1ccc(CCNC(=O)c2cc3sccc3n2CC)cc1OCC | 0.158 µM (active)
O=C(NC1CCCc2c1cnn2-c1ccc(F)cc1F)C1CC1 (stereo not given) | 1.58 µM (active)
CC(C)(C)OC(=O)NC1CCCc2c1cnn2-c1ccc(F)cc1F (stereo not given) | 0.888 µM (active)
O=C(N[C@H]1CCCc2c1cnn2-c1ccc(F)cc1F)c1ccccn1 | 7.91 µM (active)
O=C(NC1CCCc2c1cnn2-c1ccc(F)cc1F)C1CCCCC1 (stereo not given) | 4.99 µM (active)
CCOC(=O)C1CCN(C(C)C(=O)NC(=O)NC2CCCCC2)CC1 (stereo not given) | inactive

SMILES | Potency
CCOc1ccc(CCNC(=O)c2cc3c(s2)CCC3)cc1OCC | 0.56 µM (active)
O=C(NC1CCCc2c1cnn2-c1ccc(F)cc1F)C1CCCCN1 (stereo not given) | inactive
COc1ccc(CCNC(=O)c2cc3sccc3n2Cc2ccc(Cl)cc2)cc1OC | 0.194 µM (active)
O=C(NC1CCCc2c1cnn2-c1ccc(F)cc1F)c1cnsn1 (stereo not given) | 0.499 µM (active)
COc1ccc(-c2csc(NC(=O)CSc3nnc(NC4CC4)s3)n2)cc1OC | inactive
CC1(C)CCC(c2ccc(Cl)cc2)=C(CN2CCN(c3ccc(C(=O)NS(=O)(=O)c4ccc(N[C@H](CCN5CCOCC5)CSc5ccccc5)c(S(=O)(=O)C(F)(F)F)c4)cc3)CC2)C1 | 0.996 µM (active)
Cc1cc(SCc2sc(-c3ccc(C(F)(F)F)cc3)nc2C)ccc1OCC(=O)O | inactive
O=C(NC1CCCc2c1cnn2-c1ccc(F)cc1F)c1c(F)cccc1Cl (stereo not given) | 3.53 µM (active)
O=C(Cc1ccccc1)NC1CCCc2c1cnn2-c1ccc(F)cc1F (stereo not given) | inactive
CCOc1ccc(CCNC(=O)c2cc3sccc3n2Cc2cccc(C)c2)cc1OCC | 0.004 µM (active)
O=C(CSc1nnc(NCc2ccccc2)s1)Nc1nc(-c2ccc(F)c(F)c2)cs1 | 1.25 µM (active)
CCOc1ccc(CCNC(=O)c2cc3sc(CC)cc3n2C)cc1OCC | 1.22 µM (active)
O=C(NC1CCCc2c1cnn2-c1ccc(F)cc1F)c1ccccn1 (stereo not given) | 8.7 nM (active) and 7.9 nM (active)
O=C(Cc1cccs1)Nc1nc(-c2ccc3c(c2)CCC3)cs1 | inactive
O=C(NC1CCCc2c1cnn2-c1cc(F)cc(F)c1)c1cccc2nccnc12 (stereo not given) | 3.45 µM (active)
CCOc1ccc(CCNC(=O)c2cc3sc(Cl)cc3n2CC)cc1OCC | 2.23 µM (active)
O=C(NC1CCCc2c1cnn2-c1ccccc1F)c1cccc2nccnc12 (stereo not given) | 2.74 µM (active)
O=C(NC1CCCc2c1cnn2-c1ccc(F)cc1F)c1cccc(=O)[nH]1 (stereo not given) | 7.91 µM (active)
Cc1nc(SC(C)C(=O)Nc2nc(-c3ccccc3)cs2)n(CC2CCCO2)c1C (stereo not given) | 4.45 µM (active)
S=C(Nc1cc(Cl)ccc1Oc1ccccc1)N1CCN(c2ncccn2)CC1 | 12.5 µM (active)
